# Rab9 prom act = activators of Rab9 promoter. Potency, µM (doses to about 9.22 µM), inactives show at the highest dose activation, negative = inhibition, hits mostly activators. hit rate 2.8% among 320,000. Huh7 Rab9 promoter-luciferase reporter, luminescence, 24 h; note: % of control where 0% means no effect; nearly all actives have a fitted effect of over 60% in size
#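 Measured in stably transfected Huh7 cells bearing a Rab9 promoter–luciferase construct: 24 h compound treatment at 37 °C, followed by luminescence detection.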
# ELG1 genotoxic = genotoxicity induction in ELG1-luciferase HEK293T cells. HEK293T ELG1-luciferase reporter, luminescence, 16 h. Potency, µM (highest dose often 46 µM), inactives show at the highest dose activity change, positive = activation, actives largely listed as activators. hit rate 1.3% among 330,000. AID 504466; note: % of control where 0% means no effect; nearly all actives have a fitted effect of over 60% in size
#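 DMSO vehicle served as control against compound-treated ELG1-luciferase HEK293T cells; exposure lasted 16 hr at 37 °C and 5% CO2, followed by ONE-Glo luminescence detection after 30 min.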
# SMN2 splice enh = enhancers of SMN2 splice variant expression. HEK293 SMN2-luciferase splicing reporter, luminescence, 30-36 h. Potency, µM (highest dose often 46.1 µM), for inactives: top-dose activity change, positive = activation, hits mostly activators. hit rate 2.8% among 210,000. AID 1458; note: % of control where 0% means no effect; nearly all actives have a fitted effect of over 55% in size
#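 qHTS luciferase splicing reporter: luminescence rises when SMN2 exon 7 is included in transfected HEK293 cells. Compound exposure lasted 30-36 h at 37C, with 4.5 mM final sodium butyrate as control, followed by a ONE-Glo read.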
# ELG1 repair inh = blocks ELG1-dependent DNA repair in HEK293T cells; HEK293T ELG1-luciferase reporter, luminescence, 16 h; DNA damage induced by 5-fluorouridine; AID 504467; Potency, µM (titrated, usually from 46.1 µM), for the others: at the highest dose activity change, negative = inhibition, actives largely listed as inhibitors; hit rate 2.3% among 330,000; note: % is set by controls: 0 for no effect and ±100 for the full control effect; nearly all actives have a fitted effect of over 55% in size
#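 DMSO vehicle served as the neutral condition. Each well held 2,000 cells given 5-fluorouridine plus compound; after 16 hr at 37 °C/5% CO2, ONE-Glo was added and luciferase measured 30 min later.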
# FLuc counter = firefly luciferase modulation, counter-screen for miR-21 project; AID 588342; Potency, µM (highest dose often 57.5 µM), inactives show at the highest dose activity change, negative = inhibition, actives largely listed as inhibitors; purified FLuc, Km substrates, luminescence inhibition; hit rate 6.9% among 360,000;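 note: plate controls were vehicle for no effect and reference inhibitor for full effect; nearly all actives have a fitted effect of over 55% in size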
# Target sequence (P08659 whole entry, looked up): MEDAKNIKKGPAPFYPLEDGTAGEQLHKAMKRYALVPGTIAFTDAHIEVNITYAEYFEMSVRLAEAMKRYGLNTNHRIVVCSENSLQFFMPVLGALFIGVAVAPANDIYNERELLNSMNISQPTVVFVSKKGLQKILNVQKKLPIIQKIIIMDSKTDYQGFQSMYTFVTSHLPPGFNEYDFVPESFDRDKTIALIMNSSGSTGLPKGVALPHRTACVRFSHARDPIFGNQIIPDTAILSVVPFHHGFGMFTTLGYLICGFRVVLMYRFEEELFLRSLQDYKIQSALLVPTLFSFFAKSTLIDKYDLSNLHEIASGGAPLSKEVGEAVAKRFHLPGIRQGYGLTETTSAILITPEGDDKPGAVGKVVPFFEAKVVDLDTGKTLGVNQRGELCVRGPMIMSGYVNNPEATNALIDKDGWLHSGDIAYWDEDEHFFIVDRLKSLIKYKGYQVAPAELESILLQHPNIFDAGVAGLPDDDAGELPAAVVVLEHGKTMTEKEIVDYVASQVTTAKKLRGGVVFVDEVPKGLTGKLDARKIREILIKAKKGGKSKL
#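 Biochemical qHTS of compounds, final roughly 60 µM downward over six points, against 10 nM purified firefly luciferase using Km concentrations of substrates (10 uM D-luciferin, 10 uM ATP) in Tris acetate pH 7.5 buffer; luminescence output.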
# NPC1 promoter act = NPC1 promoter activation; Huh7 NPC1 promoter luciferase reporter, 24 h; hit rate 2.4% among 320,000; Potency, µM (doses to about 9.22 µM), for the others: at the highest dose activation, hits mostly activators; AID 485313; note: % of control where 0% means no effect; nearly all actives have a fitted effect of over 60% in size
#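 Readout is luciferase luminescence, reflecting NPC1 promoter activation in stably transfected Huh7 cells after 24 h compound exposure at 37 °C in reduced-serum medium with 10% FBS.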
# Numbers without * were called inactive; u = inconclusive; x = not tested or not shown; [ ] = remark or other dose. Most compounds without a hit are left out; they make up all but 9.2% or so of the library. Calls come from the whole dose curve; as a rule, active = well fitted curve in the direction sought with a large enough effect; inconclusive = small, poorly fitted or top-dose-only effect, or another doubt; inactive = no such curve, though single readings can be large; an effect the other way counts as inactive or inconclusive. Potency is the fitted concentration of half-maximal effect.
SMILES,Rab9 prom act,ELG1 genotoxic,SMN2 splice enh,ELG1 repair inh,FLuc counter,NPC1 promoter act
O=C(CC1C[C@H](C(=O)N2CCOCC2)[C@@]2(CCC3CCCC3)c3[nH]c4ccccc4c3CCN2C1=O)NCc1ccco1 (stereo partly drawn),x,-5.2%,x,18.7%,x,x
Cc1oc2ncn(CC(C)C)c(=O)c2c1C(=O)N1CCN(c2ccc(F)cc2)CC1,x,x,x,x,-1.1%,x
O=C(CCNS(=O)(=O)c1ccc2c(c1)CCN2C(=O)C1CC1)Nc1ccc(OC(F)(F)F)cc1,x,x,x,x,3.2%,x
CSc1ncc(CN2CCC(C(=O)Nc3cccc(-c4cscn4)c3)CC2)cn1,-3.2%,-12.9%,x,23.1µM*,-1.8%,-2.6%
CN(C)c1ccc(NC(=O)Nc2ccc3snnc3c2)cc1,u,12.4%,-0.7%,u,7.57µM*,u
Cc1cccc(-c2noc(-c3ccccc3OCC(=O)Nc3ccccc3[N+](=O)[O-])n2)c1,x,x,x,x,-10.4%,x
Nc1cc(-c2nc3ncccc3o2)ccc1Cl,3.98µM*,u,10µM*,u,19µM*,u
Cc1nn(CC(=O)Nc2ccc3c(c2)nc2n3CCN(C3CCCCC3)C2)c(=O)c2ccccc12,-1.9%,0.7%,x,-2.0%,21.3µM*,9.5%
Cc1nc(C)c(-c2nnc(-c3ccc(C(C)(C)C)cc3)o2)cc1C(=O)NN,1.4%,-1.3%,-11.1%,-19.7%,23.9µM*,-4.7%
O=C(O)c1ccc(CSc2nc3ccccc3[nH]2)cc1,-0.5%,7.9%,x,16.6%,16.9µM*,1.7%
COc1ccc(NC(=O)COC(=O)c2cccc(S(=O)(=O)N(C)C)c2)cc1,-3.0%,0.7%,-8.4%,0.3%,-0.9%,0.9%
COc1cccc(/C=C/C(=O)OCC(=O)c2cc(C)n(CC3CCCO3)c2C)c1OC (stereo not drawn),7.6%,0.8%,x,u,13.5µM*,5.1%
COc1ccccc1C(=O)Nc1ccc(C(=O)c2ccccc2)cc1,u,3.7%,-4.6%,u,13.5µM*,-5.4%
CCOc1ccc(N=C2NN=C(c3cc(C)n(CC4CCCO4)c3C)CS2)cc1 (stereo not drawn),u,6.9%,26.8%,0.9%,13.5µM*,27.5%
O=C(Nc1cccc(-c2csc(Nc3ccc(Cl)cc3)n2)c1)c1cc([N+](=O)[O-])cc(C(F)(F)F)c1,-0.7%,-11.4%,x,u,-2.9%,-13.9%
COc1ccc(-n2c(C)cc(C(=O)NC3CCCCC3)c2C)cc1,3.55µM*,26.0%,u,u,13.5µM*,u
COc1ccc(C(=O)Nc2ccccc2C(=O)N/N=C/c2ccncc2)cc1OC,u,-3.9%,x,u,0.239µM*,2µM*
COc1ccc(CCCC(=O)N/N=C/c2cccc(OC)c2O)cc1C,-25.3%,u,-90.2%,-4.8%,16.9µM*,-8.2%
Cc1ccc(C)c(NC(=O)c2cc(-c3cc(C)ccc3O)n[nH]2)c1,26.5%,u,x,u,3.01µM*,2µM*
O=C(CCCN1C(=O)c2cccc3cccc(c23)C1=O)N1CCN(c2ccccc2)CC1,-3.3%,-1.3%,-25.6%,u,-2.2%,3.1%
O=C(O)Cc1cccnc1,x,x,0.2%[9.22 µM],x,x,x
Cc1cc(NC(=O)CSc2nnc(-c3c[nH]c4ccccc34)n2-c2ccc(Cl)cc2)no1,3.6%,25.4%,-16.1%,4.4%,-0.6%,-4.4%
CCCC(=O)Nc1cc(-c2nc3ncccc3o2)ccc1Cl,10.3%,-2.1%,x,15.2%,1.4%,-1.4%
C=C(C)C1CC=C(C)/C(=N/NC(=O)c2cccs2)C1 (stereo not drawn),u,u,u,u,4.78µM*,u
COc1ccccc1CN(Cc1cc2c(C)ccc(C)c2[nH]c1=O)Cc1nnnn1Cc1ccco1,-1.0%,-34.3%,-20.7%,18.4µM*,3.1%,0.1%
Cc1ccc(C(=O)NC(C#N)=C(Cl)Cl)cc1,-61.8%,-10.2%,-56.1%,u,-16.4%,-46.7%
Cc1ccc(NCc2ccccc2-c2nnc(-c3ccccc3Cl)o2)cc1Cl,x,x,-1.5%,x,u,x
